An excerpt weighted towards active compounds, which were near 12% of everything screened.
G9a inh = blocks human histone lysine methyltransferase G9a | hit rate 8.8% among 350,000 | Potency, µM (highest dose often 102 µM), for inactives: top-dose activity, negative = inhibition, hits mostly inhibitors | G9a H3K9 monomethylation, AlphaScreen, 2 h | Q96KQ7; note: potency is the fitted concentration of half-maximal effect; % is set by controls: 0 for no effect and ±100 for the full control effect; nearly all actives have a fitted effect of over 75% in size
Target sequence (Q96KQ7 913-1193 limits assumed): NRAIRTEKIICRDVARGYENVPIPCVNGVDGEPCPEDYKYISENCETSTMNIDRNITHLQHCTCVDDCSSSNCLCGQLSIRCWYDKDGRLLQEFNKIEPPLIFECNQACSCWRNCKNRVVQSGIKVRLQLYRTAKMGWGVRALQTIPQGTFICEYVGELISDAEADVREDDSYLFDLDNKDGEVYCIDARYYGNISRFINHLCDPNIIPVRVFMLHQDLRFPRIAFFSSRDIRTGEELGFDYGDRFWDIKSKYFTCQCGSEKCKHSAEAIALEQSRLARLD
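AlphaScreen detection with an anti-monomethyl H3K9 antibody quantified product after a 2 h room-temperature reaction containing 500 nM biotinylated H3K9 peptide, 20 µM SAM and 20 nM enzyme, which had been preincubated 15 min with compound.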
PLK1 PBD inh = inhibitors of human PLK1 polo-box domain binding; P53350; Plk1 PBD binding of FITC phosphopeptide, fluorescence polarization; Potency, µM, for the others: max response, negative = inhibition, usual class: inhibitors; hit rate 2.8% among 360,000; note: potency is the fitted concentration of half-maximal effect; series mostly up to about 57 µM; % is set by controls: 0 for no effect and ±100 for the full control effect; nearly all actives have a fitted effect of over 65% in size
JMJD2A Tudor inh = JMJD2A Tudor domain (human) inhibition; O75164; AlphaScreen JMJD2A-Tudor / H3K4me3 peptide binding; hit rate 4.4% among 390,000; Potency, µM (top dose mostly 114 µM), for the others: at the highest dose activity change, negative = inhibition, hits mostly inhibitors; note: potency is the fitted concentration of half-maximal effect; % is set by controls: 0 for no effect and ±100 for the full control effect; nearly all actives have a fitted effect of over 50% in size
BAZ2B block = inhibitors of human BAZ2B bromodomain; Q9UIF8; AlphaScreen BAZ2B-H3K14Ac peptide displacement; Potency, µM (titrated, usually from 114 µM), for the others: top-dose activity change, negative = inhibition, most hits filed as inhibitors; hit rate 4.4% among 360,000; AID 504333; note: potency is the fitted concentration of half-maximal effect; % is set by controls: 0 for no effect and ±100 for the full control effect; nearly all actives have a fitted effect of over 60% in size
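BAZ2B (50 nM) with biotin-H3(5-23)K14Ac peptide (50 nM) in PBS pH 7.4, 0.01% Tween-20, preformed 30 min, then compound 30 min at room temperature; top concentration 110uM. AlphaScreen streptavidin donor/nickel chelate acceptor beads (10 ug/mL final), 20 min dark, signal read.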
HP1b chromo inh = HP1-beta chromodomain-methylated histone interaction inhibition; AlphaScreen HP1-beta / biotin-H3K9me3 peptide binding; Potency, µM (titrated, usually from 114 µM), inactives show at the top dose activity change, negative = inhibition, actives largely listed as inhibitors; hit rate 0.56% among 390,000; AID 540317; note: potency is the fitted concentration of half-maximal effect; nearly all actives have a fitted effect of over 70% in size
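AlphaScreen: HP1-beta (50 nM) preformed 30 min with biotin-H3(1-18)K9me3 peptide (50 nM) in PBS pH 7.4, 0.01% Tween-20. Compound added for 30 min at RT, then streptavidin donor/nickel chelate acceptor beads (10 ug/mL) for 30 min.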
PI5P4Ka inh = PI5P4K alpha (human) kinase inhibition; P48426; PI5P4Kalpha enzyme, ADP-Glo luminescence, 60 min; active compounds read low; max response, %; hit rate 1.2% among 330,000; AID 652105; active = max response of -50% or lower; inconclusive = between -30% and -50%; inactive = -30% or higher; note: value at the top dose of about 77 µM; % is set by controls: 0 for no effect and ±100 for the full control effect
Target sequence (P48426 whole entry, looked up): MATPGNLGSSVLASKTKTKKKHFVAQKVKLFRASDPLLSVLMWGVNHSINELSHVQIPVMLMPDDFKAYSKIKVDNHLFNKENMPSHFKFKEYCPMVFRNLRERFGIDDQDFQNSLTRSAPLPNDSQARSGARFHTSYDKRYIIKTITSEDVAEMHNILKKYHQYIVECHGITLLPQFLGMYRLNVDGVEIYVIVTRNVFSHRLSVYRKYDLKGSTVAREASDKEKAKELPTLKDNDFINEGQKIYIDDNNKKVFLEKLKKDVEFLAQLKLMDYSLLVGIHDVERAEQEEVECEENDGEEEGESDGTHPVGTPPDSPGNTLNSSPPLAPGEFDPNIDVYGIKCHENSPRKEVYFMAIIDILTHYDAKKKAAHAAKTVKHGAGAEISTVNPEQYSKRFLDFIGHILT
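ADP-Glo luminescence end-point read after a 60 min room-temperature kinase reaction of PI5P4Kalpha plus substrate, initiated with ATP at 5 microM final. Buffer: 0.038 M HEPES pH 7.4, EGTA, 0.1% CHAPS, 5% DMSO.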
Starred values were filed as active, the others as inactive; ? = inconclusive; . = not tested or not shown; [ ] = remark or other dose. Unless noted, calls come from the whole dose curve; as a rule, active = well fitted curve in the direction sought with a large enough effect; inconclusive = small, poorly fitted or top-dose-only effect, or another doubt; inactive = no such curve, though single readings can be large; an effect the other way counts as inactive or inconclusive.

SMILES	G9a inh	PLK1 PBD inh	JMJD2A Tudor inh	BAZ2B block	HP1b chromo inh	PI5P4Ka inh
CCN(CC)C(=O)NC(c1ccc(C)c(F)c1)C(Cl)(Cl)Cl (stereo not given)	-10%[59 µM]	-1%	-2%	0%	52%	2
COc1ccccc1N1C(=O)C2ON(c3ccccc3)C(c3ccc(N(C)C)cc3)C2C1=O (stereo not given)	8.9µM*	.	.	35µM*	.	.
O=C1NC(=O)/C(=C\c2ccc(N3CCOCC3)o2)N1	25µM*	11%	-7%	7%	15%	4
CCc1ccc(NC(=O)CC2C(=O)N(c3cccc(C)c3)C(=O)N2Cc2cccs2)cc1 (stereo not given)	8%[59 µM]	.	-18%	-13%	22%	.
O=C(CSc1ncc(C(F)(F)F)cc1Cl)N1CCNC1=O	.	27µM*	-2%	.	47%	-10
Cc1cccc(-c2noc(-c3ccccc3OCC(=O)Nc3ccc([N+](=O)[O-])cc3)n2)c1	?	.	28µM*	-34%	-15%	.
O=C1CSC(=S)N1/N=C/c1c(F)cccc1F	50µM*	?	?	-20%	-39%	-29
Cc1cc2nc(-c3ccc(Cl)cc3)c(CC3CCCCC3)n2c(C)c1Br	.	1%	.	.	.	24
CSCCC(NC(=O)c1ccccc1Cl)C(=O)NCCOc1ccc(C)cc1 (stereo not given)	.	-1%	.	.	.	9
CC(C)(C)NCCCCOc1ccccc1F	-26%[12.7 µM]	-12%	-9%	-25%	8%	.
CC1CCCC/C1=N\Nc1ccc(S(N)(=O)=O)cc1[N+](=O)[O-] (stereo not given)	-5%[59 µM]	6%	?	?	?	6
CCN(CC)S(=O)(=O)c1cccc(C(=O)Nc2ccc(S(=O)(=O)NC3=NCCCCC3)cc2)c1	16µM*	-7%	-17%	1%	3%	-5
Oc1ccccc1N=Nc1ccccc1O	16µM*	5%	32µM*	.	-16%	-1
CC(=O)N1C=Cc2c(c(C)c3c([nH]c4ccccc43)c2C)C1	-35%	.	.	-25%	.	.
CCC(C)[C@H](N)c1nnc(SCc2ccc(Cl)c(Cl)c2)o1 (stereo not given in full)	8.9µM*	.	3%	?	61%	.
CCCOc1ccc(C(=O)Nc2c[nH]c(=O)[nH]c2=O)cc1	1%	7%	-10%	-3%	31%	1
CCCCC(=O)Nc1nc2c(OC)ccc(OC)c2s1	-8%	-8%	-6%	10%	34%	1
CCN(CC)S(=O)(=O)c1ccc(NC2c3ccccc3C(=O)N2Cc2ccc3c(c2)OCO3)cc1 (stereo not given)	40µM*	-13%	-18%	0%	14%	7
COc1ccccc1NC(=O)C1=C(C)Nc2nc(-c3ccc(N(C)C)cc3)nn2C1c1ccncc1 (stereo not given)	?	-2%	?	50µM*	-6%	.
CSC1=N/C(=C\c2ccccc2F)C(=O)S1	45µM*	-7%	-19%	-11%	22%	11
COc1ccc2c(=O)c3c(=O)n(Cc4ccco4)c(-c4ccccc4)nc3oc2c1	?	-12%	-27%	-13%	6%	.
O=C(O)Cc1ccc(C(=O)c2ccc(Cl)cc2Cl)s1	9%	-9%	118%	166%	135%	4
CC(=O)NC(c1cccc(F)c1)c1nc(-c2cccc(C(F)(F)F)c2)cs1 (stereo not given)	.	-3%	.	.	.	23
COc1ccccc1OCC(=O)Nc1cc2c(cc1C(=O)O)OCCCO2	7.9µM*	-28%	79µM*	-20%	48%	-9
Oc1ccc(Cl)cc1C1C=C(c2ccc3c(c2)OCO3)NC(c2ccc(C(F)(F)F)cc2)N1 (stereo not given)	.	.	-5%[57.1 µM]	.	7%[57 µM]	.
SMILES	G9a inh	PLK1 PBD inh	JMJD2A Tudor inh	BAZ2B block	HP1b chromo inh	PI5P4Ka inh
COc1ccc(N2CCN(S(=O)(=O)c3cccs3)CC2)cc1	25µM*	1%	-34%	-35%	-9%	.
O=C(NC1CCCCC1)c1cc2c(Cl)nc3ccccc3c2s1	1%[59 µM]	.	-2%	-4%	41%	.
Cc1ccc(OCCCn2ccnc2)c(Br)c1	14µM*	-14%	22µM*	56µM*	?	1
Cc1ccnc(NS(=O)(=O)c2ccc(NC(=O)Cc3ccc(F)cc3)cc2)n1	?	-4%	-18%	0%	41%	0
CCOc1ccccc1NC(=O)C1CCN(S(=O)(=O)Cc2ccccc2)CC1	15%[59 µM]	.	33%	53%	107%	.
CN(C)c1ncc2nc(-c3cc(F)cc(F)c3)c(=O)n(Cc3cccs3)c2n1	1%[12.7 µM]	.	.	.	.	.
Cc1cccc(Nc2c([N+](=O)[O-])c(=O)n(C)c3ccccc23)c1	-14%[59 µM]	27µM*	50µM*	?	-9%	-26
NC(=O)c1ccc(NC(=O)CSC(=O)c2ccccc2)cc1	.	27µM*	-15%	.	-33%	-16
O=C(Nc1nc(=S)ss1)c1c(F)cccc1F	18µM*	-4%	5%	-20%	46%	-11
CCCCn1nc(C(=O)Nc2ccccc2N2CCCC2)c2ccccc2c1=O	25%[12.7 µM]	-2%	?	?	?	17
COc1ccc(NC(=O)[C@H](C)NS(=O)(=O)c2ccc(NC(C)=O)cc2)cc1Cl	.	-11%	.	.	.	1
COc1ccccc1/C=C/C=N/N1CCN(c2ccccn2)CC1	23%[0.501 µM]	0%	?	50µM*	?	-6
COc1ccc(-c2csc(N(CCCN(C)C)C(=O)c3ccc(C(C)(C)C)cc3)n2)cc1	?	6%	?	?	-13%	-8
COc1ccc(NC(=O)CN2C(=O)/C(=C3\SC(=S)N(C4CCS(=O)(=O)C4)C3=O)c3ccccc32)cc1 (stereo not given)	.	-7%	-6%	-20%	?	-25
CCSc1nnc(NC(=O)c2nc3nc(C)cc(C)n3n2)s1	-30%	2%	16µM*	-39%	10%	-11
COc1cc2c(cc1OC)CN(C(=O)C1CCCN(C(=O)c3ccc(Cl)cc3)C1)CC2 (stereo not given)	6%[12.7 µM]	0%	-4%	-3%	31%	4
COc1cc(NC2c3ccccc3C(=O)N2Cc2ccc3c(c2)OCO3)cc(OC)c1 (stereo not given)	50µM*	-4%	?	?	-9%	-1
Cc1nc(C)c(CC(=O)N2CCc3c([nH]c4ccccc34)C2c2ccccn2)s1 (stereo not given)	.	-11%	-35%	?	0%	5
COc1ccc(/C=C/c2nc(-c3ccccc3O)n(-c3ccccc3)n2)cc1OC	-42%[59 µM]	.	-13%	3%	27%	.
CCN(CC)C(=O)CN1C(=O)/C(=C/c2ccccc2)SC1=S	9%	27µM*	-29%[11.4 µM]	-3%	1%	-11

Compound activity as filed in PubChem.
